Laboratory results reported in PubChem BioAssay (Tox21).
Results filed as inconclusive are left out. Values without a mark were called inactive. Active and inactive are the calls of the source. Calls follow the shape of the full dose curve.

Assay: cAMP Responsive Elements (CRE) small molecule agonists, cell-based qHTS assay (AID 1963590)
Conditions: CRE-bla HEK293T, beta-lactamase FRET ratio, 3 h; series mostly up to 92.4 µM; activation: at the top concentration
Source text: U.S. Tox21 Program National Center for Advancing Translational Sciences [NCATS] Division of Preclinical Innovation [DPI] U.S. Environmental Protection Agency [EPA] National Institutes of Environmental Health Sciences [NIEHS] National Toxicology Program [NTP] U.S. Food and Drug Administration [FDA] Tox21 Assay Overview: CREB (cyclic-AMP Responsive Element Binding Protein) is a cellular transcription factor. It binds to certain DNA sequences called cAMP Responsive Elements (CRE) and regulates the transcription of the genes. […] This cell line can be used to find agonists/antagonists of the cyclic AMP signaling pathway. The activation of the report gene under culture conditions can be detected by fluorescence intensity. This cell line has been used to screen the Tox21 10K compound library to identify agonists that induce oxidative stress.
Tox21 Assay Protocol Summary: CRE-bla Hek 293T cells were suspended in assay medium (DMEM containing 10% dialyzed FBS, 0.1 mM NEAA, 1 mM sodium pyruvate and 25 mM HEPES) and dispensed at 2,000 cells/5 uL /well into 1536-well black wall/clear bottom plates using a Multidrop Combi (ThermoFisher Scientific, Waltham, MA) dispenser. After the assay plates were incubated at 37 C/5% CO2 for 18 hrs, 23 nL of compounds dissolved in DMSO, positive controls or DMSO only was transferred to the assay plate by a pintool workstation (Kalypsys, San Diego, CA). After the plates were incubated at 37 C/5% CO2 for 3 hrs, 1 uL of LiveBLAzer B/G FRET substrate (Invitrogen, Carlsbad, CA) was added to each well using Bioraptr Flying Reagent Dispenser (FRD, Aurora Discovery, San Diego, CA). The plates were incubated at room temperature for 2 h.
% is scaled to controls: 0 for no effect and ±100 for the full control effect; potency is read from the fitted curve at half-maximal effect.

SMILES	activation	Potency
ClC=C(Cl)Cl	-0.769%	
CON(C)C(=O)Nc1ccc(Br)c(Cl)c1	0.885%	
ClC1=C(Cl)C2(Cl)C(CBr)CC1(Cl)C2(Cl)Cl (stereo not given)		inactive
O=c1[nH]oc2c1CCNC2	-0.146% [at 42.5 µM]	
CCCCCl	2.99%	
OC(Cc1ccccc1Cl)(Cn1[nH]cnc1=S)C1(Cl)CC1 (stereo not given)	0.432%	
O=[N+]([O-])c1ccc(CCl)cc1	0.21%	
CCC1CCC(=O)O1 (stereo not given)	-1.06%	
OC(c1ccccc1)(c1ccccc1)C1CCNCC1	0.367% [at 42.5 µM]	
CNC(=O)Oc1cc(C)c(SC)c(C)c1	1.22%	
CC(O)CCl (stereo not given)	-0.177%	
O=Cc1ccc2c(c1)OCO2	0.281%	
Cc1ncsc1CCCl	-0.279% [at 42.5 µM]	
Cc1ccc(C)c2ccccc12	0.087%	
c1ccc2c(c1)[nH]c1cnccc12	-2.68%	
Nc1ccccc1-c1ccccc1	-2.08%	
Cc1cccc2sc3nncn3c12	0.978%	
SCc1ccco1	1.88%	
CN(CCCC(O)c1cccnc1)N=O (stereo not given)	0.48%	
CCCCCCCCCCCCCCC(Br)C(=O)O (stereo not given)	0.261%	

SMILES	activation	Potency
CC(C)NCC(O)c1ccc([N+](=O)[O-])cc1 (stereo not given)	-0.67% [at 42.5 µM]	
CCCCS(=O)(=O)Cl	0.428%	
Brc1cccc(-c2ccccc2)c1	0.97%	
BrCCCCBr	-0.798%	
Oc1ccc(I)cc1	-2.17%	
SCc1ccccc1	0%	
COc1ccc2c(C(=O)c3ccc(Cl)cc3)c(C)n(CC(=O)O)c2c1	-1.06% [at 42.5 µM]	
CN1C(=O)C(O)N=C(c2ccccc2)c2cc(Cl)ccc21 (stereo not given)	10.3%	
Nc1cc(Cl)ccc1Cl	0.0238%	
CCN[C@@H](C)Cc1ccccc1	0.766%	
COP(=S)(OC)Oc1ccc(S(N)(=O)=O)cc1	0.625% [at 42.5 µM]	
C=C(Cl)Cl	0.252%	
COCC(C)N(C(=O)CCl)c1c(C)csc1C (stereo not given)	-2.37%	
CCCCC(=O)Cl	0.0886%	
O=CC(Br)(Br)Br	-1.51%	
C=CC(C)(CCC=C(C)C)OC(=O)c1ccccc1N (stereo not given)	0.0477%	
CC(Cl)(Cl)[N+](=O)[O-]	-0.204%	
NC(=S)C(N)=S	-0.225%	
COc1ccc(Cc2nccc3cc(OC)c(OC)cc23)cc1OC		11.9 µM (active)
Cc1cc(C)c(C(=O)P(=O)(C(=O)c2c(C)cc(C)cc2C)c2ccccc2)c(C)c1	0.455%	
